The results in this text go back to the supplement of paper PMC10121225.

Each structure is given as a SMILES string. Counter-ions that a name gives are not always drawn.
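Also: immunostained co-cultures imaged by high-content microscopy, Z-score per plate against mean and SD of 0.1% DMSO wells, compounds added on differentiation day 18, analysed day 21.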

The experiment has as its system hN + hpA co-culture (H1 iNGN2 human neurons + human primary astrocytes). Nature of the experiment: presynaptic density (SYNAPSIN1 puncta per MAP2 neurite area), Z-score vs DMSO controls; higher = more presynaptic puncta (synapse-promoting). The following applies: 3 µM; 72 h.
As for `C=C1C(=O)O[C@H]2[C@H]1CC/C(C)=C/CC[C@@]1(C)O[C@@H]21` [(-)-Parthenolide], the “presynaptic density (Z-score)” value was -0.888.
For `COC1CC2CCC(C)C(O)(O2)C(=O)C(=O)N2CCCCC2C(=O)OC(C(C)CC2CCC(OC(=O)C(C)(CO)CO)C(OC)C2)CC(=O)C(C)C=C(C)C(O)C(OC)C(=O)C(C)CC(C)C=CC=CC=C1C` (stereo not drawn) [Temsirolimus (CCI-779] the value was 0.145; for `Cc1c(C(=O)Nc2ccc(N3C[C@@H](C)O[C@@H](C)C3)nc2)cccc1-c1ccc(OC(F)(F)F)cc1` [LDE225 (NVP-LDE225,Erismodegib)], 0.612.
The result for `CC(=O)c1c(C)c2cnc(Nc3ccc(N4CCNCC4)cn3)nc2n(C2CCCC2)c1=O` reads -0.609.
The result for `Cc1ccc(S(=O)(=O)NC(=O)NN2CC3CCCC3C2)cc1` (stereo not drawn) reads 0.0878; that for `Cc1ccc(S(=O)(=O)n2c(N)nc3ccccc32)cc1` [ML130 (Nodinitib-1)], 0.396; that for `COc1ccccc1Oc1c(NS(=O)(=O)c2ccc(C(C)(C)C)cc2)nc(-c2ncccn2)nc1OCCO` [Bosentan Hydrate], 0.531.
For `C[C@]1(c2nc3c(C(N)=O)cccc3[nH]2)CCCN1` [Veliparib (ABT-888)], the “presynaptic density (Z-score)” value came out at 0.43.
For `Cc1cc(Nc2cc(N3CCN(C)CC3)nc(Sc3ccc(NC(=O)C4CC4)cc3)n2)n[nH]1` the value was -2.31; for `CCn1c(-c2nonc2N)nc2c(C#CC(C)(C)O)ncc(OC[C@H]3CCCNC3)c21`, -0.664; for `COCCCC/C(=N\OCCN)c1ccc(C(F)(F)F)cc1` [Fluvoxamine maleate], -0.239.
For `C[C@H]1COC2(CCN(c3nc(=O)c4cc(C(F)(F)F)cc([N+](=O)[O-])c4s3)CC2)O1` (racemic) [BTZ043 Racemate] the value was 0.635.
The result for `COc1ccc(-c2nc3cc(C4=NNC(=O)CC4C)ccc3[nH]2)cc1` (stereo not drawn) [Pimobendan] reads -0.704; that for `O=c1ncn2nc(Sc3ccc(F)cc3F)ccc2c1-c1c(Cl)cccc1Cl`, 0.626.
`C=CCc1cccc(C=NNC(=O)CN2CCN(Cc3ccccc3)CC2)c1O`: the “presynaptic density (Z-score)” value is -1.87.
For `COc1ccccc1OCCNCC(O)COc1cccc2[nH]c3ccccc3c12` (stereo not drawn) the value was -1.2.
Regarding `NC(=O)c1ncn([C@@H]2O[C@H](CO)[C@@H](O)[C@H]2O)c1N`, the “presynaptic density (Z-score)” value was found to be 0.26.
For `O=C(c1ccc(Nc2nccc(-c3cc4ccccc4s3)n2)cc1)N1CCC(N2CCCC2)CC1` the value was 0.27.
`C[C@]1(O)C[C@@H](c2nc(-c3ccc4ccc(-c5ccccc5)nc4c3)c3c(N)nccn32)C1` [OSI-906 (Linsitinib)]: the “presynaptic density (Z-score)” value came out at 0.349.
For `O=S(=O)(c1ccccc1)c1cnc2c(N3CCNCC3)cccc2c1` the value was -0.943; for `CS(=O)(=O)c1cccc(CNc2nc(Nc3ccc4c(c3)CCC(=O)N4)ncc2C(F)(F)F)c1`, 1.04.
The result for `Cc1c(-c2ccc(O)cc2)n(Cc2ccc(OCCN3CCCCCC3)cc2)c2ccc(O)cc12` [Bazedoxifene HCl] reads -0.982; that for `Cc1[nH]c2ccccc2c1C1=C(NCCc2ccc(F)cc2)C(=O)N(C)C1=O`, -0.562.
As to `CCc1cc(Nc2nccc(-c3c(-c4ccc(OC)c(C(=O)Nc5c(F)cccc5F)c4)nc4ccccn34)n2)c(OC)cc1N1CCC(N2CCN(S(C)(=O)=O)CC2)CC1`, the “presynaptic density (Z-score)” value amounted to 0.31.
On to `COc1cc(Br)c(Nc2nc(-c3c(C)nc4ncccn34)cs2)c(Br)c1`, for which the “presynaptic density (Z-score)” value is -2.
The result for `O=C1c2ccccc2-c2n[nH]c3cccc1c23` [Anthra[1-9-cd]pyrazol-6(2H)-one] reads 0.183; that for `COc1cc(CCc2cc(NC(=O)c3ccc(N4CC(C)NC(C)C4)cc3)n[nH]2)cc(OC)c1` (stereo not drawn), -0.132; that for `O=c1cc(-c2ccc(O)cc2)oc2cc(O)cc(O)c12` [Apigenin], 0.0449.
`Oc1cc(O)cc(/C=C/c2ccc(O)c(O)c2)c1` [Piceatannol]: the “presynaptic density (Z-score)” value was -0.0151.
For `CC(C)CC(=O)Nc1n[nH]c2c1CN(C(=O)C1CCN(C)CC1)C2(C)C` the value was -2.75; for `CCCCc1nc(Cl)c(CO)n1Cc1ccc(-c2ccccc2-c2nnn[nH]2)cc1` [Losartan Potassium (DuP 753)], 0.806.
For `NC(=O)Nc1cc(-c2cccc(F)c2)sc1C(=O)N[C@H]1CCCNC1` the value was 0.58; for `C1=N/C2=N/c3ccc(OCCN4CCCC4)c(c3)COC/C=C/COCc3cccc(c3)C(=C1)N2` [Pacritinib (SB1518)], -1.08; for `Cc1nnc(C(C)C)n1C1C[C@H]2CC[C@@H](C1)N2CC[C@H](NC(=O)C1CCC(F)(F)CC1)c1ccccc1` (stereo in doubt) [Maraviroc], -1.28.
The result for `CC(C)(C)c1cc(/C=C(\C#N)C(N)=S)cc(C(C)(C)C)c1O` [Tyrphostin AG 879] reads -0.121; that for `Nc1nc(N)c2nc(-c3cccc(O)c3)c(-c3cccc(O)c3)nc2n1`, 1.05.
`O=C(/C=C/c1cccc(S(=O)(=O)Nc2ccccc2)c1)NO` [Belinostat(PXD101)]: the “presynaptic density (Z-score)” value was found to be 2.26.
Consider `COc1cc(OC2CCN(C)CC2)ccc1Nc1ncc2c(n1)n(C1CCCC1)c(=O)n2C`, for which the “presynaptic density (Z-score)” value is -0.583.
